Measured values taken from PubChem BioAssay (NCATS).
Records with an inconclusive call do not appear. Active and inactive are the calls of the source. Calls follow the shape of the dose curve; as a rule, active = well fitted inhibition curve with a large enough effect; inconclusive = small, poorly fitted or top-dose-only effect, or effect the other way; inactive = flat fitted curve, though single readings scatter.

assay: qHTS for Inhibitors of Plasmodium falciparum (CP250) proliferation (AID 504320);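 also: plate controls were DMSO vehicle for no effect and 0.29 µM artemisinin control for full effect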; details: P. falciparum CP250 in erythrocytes, SYBR Green DNA, 72 h; series mostly up to 6.7 µM; activity change, negative = inhibition: at the top concentration
Procedure, shortened: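 Erythrocytes infected with P. falciparum line (0.3% parasitemia, 2.5% hematocrit final) incubated with compounds 72 h at 37 °C, 5% CO2; SYBR Green lysis buffer added, fluorescence read next day. Normalized to 0.29 uM artemisinin and DMSO.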

Activity change, negative = inhibition, inactive:
COC(=O)[C@H]1[C@@H](c2ccccc2)NC(=O)N(Cc2ccccc2)[C@@H]1C -2.95%, COc1cccc([C@H]2Oc3ccc(OC)cc3C(=NOC[C@@H](O)COCc3ccco3)[C@H]2O)c1 1.55%, C=CCN=C1NC(c2cccc(F)c2)C(C(=O)OC)=C(C)N1Cc1ccccc1 (stereo unspecified) -13.4%, CC=COC(=O)N[C@@H](c1ccccc1)[C@]1(C(=O)OC)CCCC1=O -1.43%, CC(C)=CCN1C(=O)[C@]2(O[C@H](C)CC3=CCCC32)c2c(Br)cccc21 (stereo partly specified) -2.92%, COC(=O)C[C@H]1c2ccccc2C2=C(C[C@@H](C)[C@H]3C(=O)NC(=O)[C@@H]23)N1C(=O)OC 0.924%, COCCN1C(=O)NC(c2cccc(C(F)(F)F)c2)C(C(C)=O)=C1C (stereo unspecified) 1.61%, CC1(OC(=O)CCc2ccccc2)C(=O)C=C2C=C(c3ccsc3)OC=C2C1=O (stereo unspecified) 2.17%, O=P1(O)Oc2c(c(-c3ccccc3)cc3ccc4ccccc4c23)-c2c(-c3ccccc3)cc3ccc4ccccc4c3c2O1 -2.6%, CC(C)=CCN1C(=O)[C@]2(OCCC=C[C@H]2C)c2c(Br)cccc21 0.24%, COC(=O)CC=C1c2ccc(OC)cc2[C@@H](OC)[C@@H]1C -1%, C#CCN1C(=O)[C@]2(O[C@H](C)CC3=CCCC32)c2c(Br)cccc21 (stereo partly specified) -0.774%, COC(=O)N[C@H](c1ccccc1)C(C(=O)OC)C(=O)OC -0.617%

Potency, inactive:
COC(=O)CC=C[C@@H](C)[C@H](OC)c1c(Br)ccc2c1OCO2, COC(=O)N1C(c2ccccc2)=Cc2ccccc2C1CC(C)=O (stereo unspecified), COC(=O)N1C(C2CC2)=Cc2ccccc2C1CC(C)=O (stereo unspecified)
